# Laboratory results taken from ChEMBL document CHEMBL5606460, “ASAP - DENV-2 NS2B-NS3 protease fluorescence single point” (2024).
# Hit rate of the full screen: of about 2,000 compounds, about 110 (5.5%) showed an effect of 50% or more. Shown is part of a subset that was picked to be rich in strong results.
# Target: Genome polyprotein (dengue virus type 2) (UniProt P29990)
# [1] = Thailand/16681/1984, Concentration 25.0 uM, Number of replicates 1.0
smiles,measurement,setting,value
CCCC[C@H](NC(C)=O)C(=O)N[C@@H](C(=O)NCc1ccc(C(N)=O)cc1)c1ccc(OCc2ccccc2)cc1,inhibition,"Thailand/16681/1984, Concentration 49.5 uM, Number of replicates 2.0, Standard deviation 1.1393107429607887 %",-2.14%
same,inhibition,"Thailand/16681/1984, Concentration 99.01 uM, Number of replicates 2.0, Standard deviation 1.3468928227151291 %",-2.15%
same,inhibition,"Thailand/16681/1984, Concentration 198.0 uM, Number of replicates 2.0, Standard deviation 1.6817028564994563 %",-0.786%
c1cnc(C2CCN(Cc3c[nH]c4ccccc34)CC2)nc1,inhibition,"Thailand/16681/1984, Concentration 49.5 uM, Number of replicates 2.0, Standard deviation 0.0814293971969877 %",-4.94%
same,inhibition,"Thailand/16681/1984, Concentration 99.01 uM, Number of replicates 2.0, Standard deviation 1.1974150626674833 %",-3.24%
same,inhibition,"Thailand/16681/1984, Concentration 198.0 uM, Number of replicates 2.0, Standard deviation 1.6263665310687148 %",-1.42%
COC(=O)c1csc(Cn2ncc(C3CCNCC3)c2C)n1,inhibition,"Thailand/16681/1984, Concentration 49.5 uM, Number of replicates 2.0, Standard deviation 0.7717951129802201 %",-5.62%
same,inhibition,"Thailand/16681/1984, Concentration 99.01 uM, Number of replicates 2.0, Standard deviation 0.8815947340216488 %",-4.23%
same,inhibition,"Thailand/16681/1984, Concentration 198.0 uM, Number of replicates 2.0, Standard deviation 1.4332580373412276 %",-2.98%
O=C(Cc1cnc[nH]1)NC1CCN(C(=O)c2cccc3[nH]ncc23)CC1,inhibition,"Thailand/16681/1984, Concentration 49.5 uM, Number of replicates 2.0, Standard deviation 0.5712330544607026 %",-0.001%
same,inhibition,"Thailand/16681/1984, Concentration 99.01 uM, Number of replicates 2.0, Standard deviation 0.88648652906749 %",0.297%
same,inhibition,"Thailand/16681/1984, Concentration 198.0 uM, Number of replicates 2.0, Standard deviation 1.4162803173835237 %",-0.087%
O=Cc1ccc(N2CCC(C(=O)Nc3n[nH]c4ccc(Br)cc34)CC2)cc1,inhibition,[1],10.1%
CCN(CC)S(=O)(=O)c1ccc(NC(=O)C2CCN(c3ccc(C=O)cc3)CC2)cc1,inhibition,[1],12.2%
O=C(Nc1cc2c(cc1C1CC1)CNC2)c1cc(F)cc2[nH]ncc12,inhibition,"Thailand/16681/1984, Concentration 99.5 uM, Number of replicates 2.0, Standard deviation 0.34945873996674337 %",63.1%
same,inhibition,"Thailand/16681/1984, Concentration 295.6 uM, Number of replicates 2.0, Standard deviation 0.6526301250248825 %",85.2%
COc1cc(Cc2c(-c3ccc(F)cc3)noc2C)nc(N2CCNCC2)n1,inhibition,"Thailand/16681/1984, Concentration 49.5 uM, Number of replicates 2.0, Standard deviation 0.4285559202279565 %",-0.048%
same,inhibition,"Thailand/16681/1984, Concentration 99.01 uM, Number of replicates 2.0, Standard deviation 0.4007548684992308 %",1.07%
same,inhibition,"Thailand/16681/1984, Concentration 198.0 uM, Number of replicates 2.0, Standard deviation 0.4757654271085549 %",6.24%
O=Cc1ccc(N2CCC(C(=O)NCc3c(F)ccc(F)c3F)CC2)cc1,inhibition,[1],12.3%
O=Cc1ccc(N2CCC(C(=O)NCCc3ccc(Cl)c(Cl)c3)CC2)cc1,inhibition,[1],11.5%
CCN(CC)C1CCN(C(=O)C2CCN(c3ccc(C=O)cc3)CC2)CC1,inhibition,[1],12.6%
C[C@@H](NC(=O)c1cc(Cl)ccc1NS(=O)(=O)c1ccc(Oc2ccccc2Cl)cc1)C1COC1,inhibition,"Thailand/16681/1984, Concentration 49.5 uM, Number of replicates 2.0, Standard deviation 0.4885797549298071 %",59.2%
same,inhibition,"Thailand/16681/1984, Concentration 99.01 uM, Number of replicates 2.0, Standard deviation 0.152624190876378 %",68.4%
same,inhibition,"Thailand/16681/1984, Concentration 198.0 uM, Number of replicates 2.0, Standard deviation 0.02447349481851786 %",59.2%
C[C@@H](NC(=O)c1cc(Cl)ccc1NS(=O)(=O)c1ccc(Oc2ccccc2Cl)cc1)[C@H]1CCCO1,inhibition,"Thailand/16681/1984, Concentration 49.5 uM, Number of replicates 2.0, Standard deviation 0.29635236214386457 %",82.5%
same,inhibition,"Thailand/16681/1984, Concentration 99.01 uM, Number of replicates 2.0, Standard deviation 0.052507555399236044 %",84.4%
same,inhibition,"Thailand/16681/1984, Concentration 198.0 uM, Number of replicates 2.0, Standard deviation 0.13838732262418607 %",80.7%
Cc1cnccc1NC(=O)c1cc(C2CCCC2)n(C)c1C,inhibition,"Thailand/16681/1984, Concentration 49.5 uM, Number of replicates 2.0, Standard deviation 1.895573393565592 %",-3.53%
same,inhibition,"Thailand/16681/1984, Concentration 99.01 uM, Number of replicates 2.0, Standard deviation 0.7217418528634704 %",-1.88%
same,inhibition,"Thailand/16681/1984, Concentration 198.0 uM, Number of replicates 2.0, Standard deviation 1.3851925911876457 %",0.718%
CC[C@H](C#N)NC(=O)c1cc(Cl)ccc1NS(=O)(=O)c1ccc(Oc2ccccc2Cl)cc1,inhibition,"Thailand/16681/1984, Concentration 49.5 uM, Number of replicates 2.0, Standard deviation 0.706613157296788 %",44.6%
same,inhibition,"Thailand/16681/1984, Concentration 99.01 uM, Number of replicates 2.0, Standard deviation 0.473003628419333 %",22.1%
same,inhibition,"Thailand/16681/1984, Concentration 198.0 uM, Number of replicates 2.0, Standard deviation 1.2548162043536224 %",2.91%
CCCCCNC(=O)c1cc(Cl)ccc1NS(=O)(=O)c1ccc(Oc2ccccc2Cl)cc1,inhibition,"Thailand/16681/1984, Concentration 49.5 uM, Number of replicates 2.0, Standard deviation 0.23227296801747743 %",78.7%
same,inhibition,"Thailand/16681/1984, Concentration 99.01 uM, Number of replicates 2.0, Standard deviation 0.006678758202430312 %",76.9%
same,inhibition,"Thailand/16681/1984, Concentration 198.0 uM, Number of replicates 2.0, Standard deviation 0.04271599955318515 %",65.6%
CC(C)CNC(=O)c1cc(Cl)ccc1NS(=O)(=O)c1ccc(Oc2ccccc2Cl)cc1,inhibition,"Thailand/16681/1984, Concentration 49.5 uM, Number of replicates 2.0, Standard deviation 0.23411798845789034 %",89.6%
same,inhibition,"Thailand/16681/1984, Concentration 99.01 uM, Number of replicates 2.0, Standard deviation 0.14645254355523077 %",88.7%
same,inhibition,"Thailand/16681/1984, Concentration 198.0 uM, Number of replicates 2.0, Standard deviation 0.2542297902177128 %",84.4%
CNC(=O)[C@@H](C)CNS(=O)(=O)c1ccc(Oc2ccccc2Cl)cc1,inhibition,"Thailand/16681/1984, Concentration 49.5 uM, Number of replicates 2.0, Standard deviation 0.8337442367954725 %",-0.747%
same,inhibition,"Thailand/16681/1984, Concentration 99.01 uM, Number of replicates 2.0, Standard deviation 0.25212885411314173 %",0.957%
same,inhibition,"Thailand/16681/1984, Concentration 198.0 uM, Number of replicates 2.0, Standard deviation 0.23111814436827896 %",2.51%
COC[C@@H](C)CNC(=O)c1cc(Cl)ccc1NS(=O)(=O)c1ccc(Oc2ccccc2Cl)cc1,inhibition,"Thailand/16681/1984, Concentration 49.5 uM, Number of replicates 2.0, Standard deviation 0.2816677257730929 %",82.2%
same,inhibition,"Thailand/16681/1984, Concentration 99.01 uM, Number of replicates 2.0, Standard deviation 0.03025941418209339 %",83.8%
same,inhibition,"Thailand/16681/1984, Concentration 198.0 uM, Number of replicates 2.0, Standard deviation 0.3452939569842909 %",76.9%
C[C@@H](CS(C)(=O)=O)NC(=O)c1cc(Cl)ccc1NS(=O)(=O)c1ccc(Oc2ccccc2Cl)cc1,inhibition,"Thailand/16681/1984, Concentration 49.5 uM, Number of replicates 2.0, Standard deviation 0.5989303195749703 %",51.1%
same,inhibition,"Thailand/16681/1984, Concentration 99.01 uM, Number of replicates 2.0, Standard deviation 0.4213875631597994 %",57%
same,inhibition,"Thailand/16681/1984, Concentration 198.0 uM, Number of replicates 2.0, Standard deviation 0.24651523106627876 %",43%
